High-throughput results (PubChem)
Most compounds without a hit are left out; they make up all but 3.7% or so of the library.
BoNT F protease: inhibitors of Botulinum neurotoxin F light chain protease; Multiplex microsphere protease cleavage assay, flow cytometry; AID 588497; 360,000 tested, 0.22% active; inhibition, % at 10 µM; in the data active = inhibition above about 35%, passing the limit was not always enough; inconclusive = no clear call, values can overlap the other calls
BJeLR lethal: BJeLR cell viability loss | BJeLR (HRASV12) viability, CellTiter-Glo ATP luminescence, 48 h | inhibition, % (test concentration not listed) | 300,000 tested, 0.17% active | AID 1554; in the data active = inhibition above about 50%; inconclusive = no clear call, values can overlap the other calls
BH1578 lux ind: inducers of Vibrio cholerae quorum light production without autoinducers | V. cholerae BH1578 lux reporter, luminescence, 6 h | activation, % at 18.7 µM | 350,000 tested, 0.16% active; in the data active = activation mostly above about 9.7%, no sharp cut-off; inconclusive = no clear call, values can overlap the other calls; inactive = mostly below about 3.7%
BoNT-A LC inh2: inhibitors of Botulinum neurotoxin A light chain protease. 360,000 tested, 0.17% active. multiplex microsphere protease substrate cleavage, flow cytometry. inhibition, % at 10 µM. AID 588499
Anthrax LF inh2: anthrax lethal factor protease inhibition; P15917; multiplex microsphere protease cleavage assay, LF; inhibition, % at 10 µM; 360,000 tested, 0.12% active; AID 588501
Target sequence (P15917 whole entry, looked up): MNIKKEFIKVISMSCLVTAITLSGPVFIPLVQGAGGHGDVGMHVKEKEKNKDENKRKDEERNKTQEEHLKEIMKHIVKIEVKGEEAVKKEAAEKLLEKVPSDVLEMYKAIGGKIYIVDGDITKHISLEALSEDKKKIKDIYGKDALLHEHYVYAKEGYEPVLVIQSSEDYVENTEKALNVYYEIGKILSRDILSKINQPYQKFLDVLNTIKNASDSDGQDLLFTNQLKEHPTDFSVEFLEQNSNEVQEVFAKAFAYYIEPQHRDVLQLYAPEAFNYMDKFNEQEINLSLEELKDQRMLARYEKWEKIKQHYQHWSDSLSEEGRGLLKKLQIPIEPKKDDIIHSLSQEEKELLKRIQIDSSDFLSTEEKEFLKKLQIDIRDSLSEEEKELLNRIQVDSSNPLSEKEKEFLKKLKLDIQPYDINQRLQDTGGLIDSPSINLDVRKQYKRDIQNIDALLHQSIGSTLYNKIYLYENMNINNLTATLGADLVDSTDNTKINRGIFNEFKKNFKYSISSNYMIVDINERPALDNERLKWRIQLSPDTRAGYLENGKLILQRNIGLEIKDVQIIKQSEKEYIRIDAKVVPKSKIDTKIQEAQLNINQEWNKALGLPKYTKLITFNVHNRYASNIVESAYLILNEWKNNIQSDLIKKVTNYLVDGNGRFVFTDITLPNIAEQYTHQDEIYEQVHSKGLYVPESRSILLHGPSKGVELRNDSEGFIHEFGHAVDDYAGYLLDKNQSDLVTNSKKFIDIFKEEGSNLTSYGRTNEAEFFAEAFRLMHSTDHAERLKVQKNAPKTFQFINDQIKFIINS
Bead autofluor: counter-screen for toxin protease inhibitors: compound fluorescence; compound autofluorescence counterscreen, microsphere flow cytometry; hits give high values; fluorescence intensity (test concentration not listed); 360,000 tested, 3.1% active; AID 624483; in the data active = fluorescence intensity above about 16000; inconclusive = no clear call, values can overlap the other calls
Large screens that a line does not name were inactive. Cut-off read from the data, not from the text of the source, unless noted: active = inhibition above about 30%; inconclusive = no clear call, values can overlap the other calls; inactive = below that.

O/N=C/c1cccn1-c1ccc(O)cc1	Bead autofluor 23862
CCOC1=C2[C@H](c3ccccc3)N(S(=O)(=O)c3ccc(C)cc3)C(C(C)(C)C)[C@H]2C(C#N)(C#N)C(C#N)(C#N)C1 (stereo partly drawn)	none (no result: BJeLR lethal, BH1578 lux ind)
CCOc1cc(Br)ccc1S(=O)(=O)N1CC(C)OC(C)C1 (stereo not drawn)	Bead autofluor 20570
Cc1ccc(C(=O)Nc2c(C)n(C)n(-c3ccccc3)c2=O)cc1S(=O)(=O)N1CCOCC1	none
CCn1ncc(Cl)c1C(=O)Nc1cc(Cl)ccc1Cl	Bead autofluor 22800
CCCSc1nnc(NC(=O)c2nc(SC)ncc2Cl)s1	BoNT-A LC inh2 inconclusive, Bead autofluor 19506
Cc1ccc(C(=O)COC(=O)C2C3C=CC(C3)C2C(=O)OCC(=O)c2ccc(C)c(C)c2)cc1C (stereo not drawn)	BoNT-A LC inh2 inconclusive, Bead autofluor 22921
CN(c1ccc(OCC(=O)N2CCC(C(N)=O)CC2)cc1)S(=O)(=O)c1cccs1	BoNT-A LC inh2 inconclusive, Bead autofluor 21812
c1nc2sc3c(c2c2nnnn12)CCC3	Bead autofluor 23437
O=C(CCCn1c(SCC(=O)NCCc2ccccc2)nc2ccccc2c1=O)NCC1CCCO1 (stereo not drawn)	none
COC(=O)C1C(=O)C2=C(CC1C)NC(C)=C(C(=O)OC1CCCC1)C2c1ccc(N(C)C)cc1 (stereo not drawn)	none (no result: BJeLR lethal)
CCCCCCn1c(CN2CCN(Cc3ccccc3)CC2)nc2c1c(=O)n(C)c(=O)n2C	Bead autofluor 20131
N#Cc1cc(-c2ccccc2)cnc1Sc1ccc(Cl)cc1	Bead autofluor 24808
c1ccc2[nH]c(CN3CCCCCC3)nc2c1	Bead autofluor 20479
Cc1cnc2ccc(F)cc2c1	none (no result: BJeLR lethal, BH1578 lux ind)
N#Cc1nc(-c2ccc(F)cc2)oc1NCc1ccccc1	none
CC(C)NC(=O)COc1ccc(S(=O)(=O)N2CCCC2)cc1	none
Cc1cc(C)cc(C(O)c2ncc(-c3ccccc3C)[nH]2)c1 (stereo not drawn)	none (no result: BJeLR lethal)
CN1CCN(CC(=O)Nc2c(C(=O)C3CC3)oc3ccccc23)CC1	Bead autofluor 22556
CCCNC(=O)C1(C)CCN1C(=O)c1ccc(C(C)(C)C)cc1 (stereo not drawn)	none (no result: BJeLR lethal)
COc1ccc(NS(=O)(=O)c2ccc(S(=O)(=O)N3CCOCC3)cc2)cc1	none
Cc1ccc(C2(CC(=O)O)CCOC(C)(C)C2)cc1 (stereo not drawn)	BoNT-A LC inh2 inconclusive, Bead autofluor 19797
O=C(NCCc1ccccc1)c1ccc(CS(=O)(=O)Cc2ccccc2F)o1	Bead autofluor 18882
Nc1[nH]c(C(=O)c2ccccc2)c(-c2c(F)cccc2F)c1C(=O)c1ccc(Cl)c(Cl)c1	none (no result: BJeLR lethal, BH1578 lux ind)
CC(C)C[C@H]1CN(CCCC[C@@H]2CNC(=O)C(=O)N2CC2CCCCC2)C(=O)C(=O)N1CCc1ccccc1	none (no result: BJeLR lethal, BH1578 lux ind)
O=C(Nc1ccn(CCCN2CCN(Cc3ccc(F)cc3)CC2)c(=O)n1)OCc1ccccc1	none (no result: BJeLR lethal)
CSc1ccc(-c2cc3c(c4c2ccn4C)C2CCC3O2)cc1 (stereo not drawn)	none (no result: BJeLR lethal, BH1578 lux ind)
CCOC(=O)c1c[nH]c2c3c(ccc2c1=O)CCCC3	Bead autofluor 21559
O=C(O)c1cn(-c2ccccc2)nc1-c1ccncc1	none
COC(=O)c1cc(NC(=O)CCc2c(C)nc3ncnn3c2C)cc(C(=O)OC)c1	Bead autofluor 17830
COc1ccc(NC(=O)C2Cc3c(-c4cccc(F)c4)ccnc3O2)cn1 (stereo not drawn)	none (no result: BJeLR lethal)
COc1ccc(-c2nnc3sc(COc4ccc(C)cc4)nn23)cc1	BoNT F protease inconclusive
COc1ccccc1-c1cc(C(=O)Nc2ccc(F)cc2F)no1	Bead autofluor 20081
O=C(N/N=C/c1ccc(O)cc1)c1csc2ccccc12	BH1578 lux ind 17.9
COn1c(SC(C)C)nc2ccccc2c1=O	none
O=C(Nc1nccs1)c1csc([C@H]2C[C@H](O)[C@@H](CO)O2)n1	none (no result: BJeLR lethal)
COc1ccccc1NS(=O)(=O)c1cc([N+](=O)[O-])ccc1N/N=C/c1c(C)[nH]c2ccccc12	Bead autofluor 16725
CSc1ccc(CN2CCC(C)(Oc3ccc(-n4ccnc4)cc3)C2)cc1 (stereo not drawn)	none (no result: BJeLR lethal)
N#Cc1cc(-c2ccc(Cl)cc2)cnc1Sc1ccccc1	none
COc1cc(/C=C/C(=O)OCC(=O)c2ccc[nH]2)ccc1O	none (no result: BJeLR lethal)
CC(C)NC(=O)CN1C(=O)C(=O)c2ccccc21	BoNT-A LC inh2 inconclusive, Bead autofluor 22994
Cc1ccc(S(=O)(=O)N2CCN(C(=O)CN3CCOCC3)C2c2ccccc2)cc1 (stereo not drawn)	none
COc1ccc(N2CCN(C(c3cc4cc(C)ccc4[nH]c3=O)c3nnnn3Cc3ccccc3)CC2)cc1 (stereo not drawn)	Bead autofluor 20480
Cc1cc(SCC(=O)N/N=C/c2ccc(O)c(O)c2O)c(C)cc1Br	Bead autofluor 22001
CN(CC1CCCN(CCc2ccccc2F)C1)C(=O)c1cc2ccccc2o1 (stereo not drawn)	none (no result: BJeLR lethal)
CCOC(=O)Cc1csc(NC(=O)CSc2nc3sc(C(=O)O)c(C)c3c(=O)[nH]2)n1	BoNT-A LC inh2 inconclusive, Bead autofluor 22793
CCOC(=O)/C(=C/C=C1\Sc2cc(OCC)c(OCC)cc2N1CC)C(C)=O	BoNT F protease 43.7, Bead autofluor 23889
CNc1ccc(Br)cc(C(=O)/C=C/c2cccc(OC)c2)c1=O	Bead autofluor 17911
Cc1ccc(C(=O)C(OC(=O)CCC(=O)Nc2cccc(C)c2)c2ccccc2)cc1 (stereo not drawn)	none
Cc1ccccc1NC(=O)c1c(F)c(F)c(F)c(F)c1F	Bead autofluor 16318
CC(C)(C)c1ccccc1NC(=O)Nc1nc(C(N)Cc2ccc(F)cc2)cs1 (stereo not drawn)	none (no result: BJeLR lethal)
O=C(Nc1ccc2c(c1)nc1n2CCOC1)c1ccccc1	none
COc1ccc(N2CCN(Cc3nc4c(c(=O)n(C)c(=O)n4C)n3CC(C)=O)CC2)cc1	Bead autofluor 20509
Cc1ccc(-n2nc(C(=O)O)cc2-c2ccccc2)cc1	Bead autofluor 22097
CNC(=O)N(O)C1N(/N=C/c2ccccc2OC)C(=S)SC1(C)C (stereo not drawn)	none
COc1cccc(CN2CCC2(C)C(=O)Nc2cccc(NS(C)(=O)=O)c2)c1OC (stereo not drawn)	none (no result: BJeLR lethal)
CCOc1cc(N(CC)CC)ccc1/C=C(/C#N)c1nc2ccccc2[nH]1	BoNT F protease 41.5
O=C(O)CSCNC(=O)C12CC3CC(CC(C3)C1)C2	Bead autofluor 16463
CC1(C)OCC(N)(CO)CO1	none (no result: BJeLR lethal)
COc1ccc(Oc2ncc(CN3CCN(c4ccccc4)CC3)s2)cc1	BoNT F protease inconclusive, Bead autofluor inconclusive
